Test results: PubChem BioAssay AID687001 (Broad Institute, 2013)
Potency and affinity values are given separately. The source made the active and inactive calls.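 The calls were made as follows: active = signal-lowering compounds whose fitted half-maximal concentration is at or below twice the top tested dose in every run; inconclusive = runs disagree, flat 30 to 70% inhibition, or poor curve fit; inactive = the rest.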

What follows are compounds tested against Protein S100-A4 (Homo sapiens) (UniProt P26447) (assay: S100A4-myosin IIA binding inhibitor potency, dose response, biochemical, fluorescence polarization, cherry-picked hits (AID 687001;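 also: 0% = DMSO neutral control wells and -100% = TFP positive control wells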)). Settings: FP, S100A4/TAMRA-myosin IIA peptide binding; series mostly up to 11 µM.
Chain of Protein S100-A4 (Homo sapiens) (P26447 whole entry, looked up): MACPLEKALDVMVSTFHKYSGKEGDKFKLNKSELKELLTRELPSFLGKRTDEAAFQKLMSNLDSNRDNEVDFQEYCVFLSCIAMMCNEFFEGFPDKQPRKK

outcome, inactive:
O=C(Nc1ccc(Cl)cc1)N[C@H]1CC[C@H](CCNC(=O)c2ccccc2F)O[C@@H]1CO
CC(C)NC(=O)N(C)C[C@@H]1Oc2ccc(NS(=O)(=O)c3ccccc3)cc2C(=O)N([C@H](C)CO)C[C@@H]1C
C[C@@H]1CN([C@@H](C)CO)C(=O)c2cc(/C=C/c3ccccc3)cnc2O[C@H]1CN(C)S(=O)(=O)c1cccs1
COc1ccc(-c2cc(C(=O)NC3CC3)c3ccccc3n2)cc1
Cc1cc2cc(C#N)c(N3CCOCC3)nc2cc1Cl
COc1ccc(/C=C2/CCCc3ccccc3C2=O)cc1
Cc1ccccc1CN1CCC(n2nccc2NC(=O)CCOc2ccccc2)CC1
COc1ccc(C)cc1NS(=O)(=O)c1ccc2c(c1)N(C)CCO2
CC=Cc1ccc2n(c1=O)C[C@@H]1N[C@H]2[C@H](C(=O)NC2CCCCC2)[C@H]1CO (mixture of isomers)
Cc1cc(C(=O)CSc2nc(N)cc(=O)[nH]2)ccc1F
C[C@H](CO)N1C[C@H](C)[C@H](CN(C)C)Oc2cc(C3=CCCC3)ccc2S1(=O)=O
Cc1ccc(CNC(=O)c2[nH]c(C(F)(F)F)nc2-c2ccccc2)cc1
C[C@@H]1CCCCO[C@@H](CN(C)CC2CCCCC2)[C@@H](C)CN([C@H](C)CO)C(=O)c2cc(NS(=O)(=O)c3cn(C)cn3)ccc2O1
COc1ccccc1CNc1nc(C)c(C(C)=O)s1
C[C@@H]1CN([C@H](C)CO)C(=O)Cc2cc(NC(=O)CCN3CCOCC3)ccc2O[C@H]1CN(C)Cc1ccc2c(c1)OCO2
O=C1[C@H]2[C@@H](c3ccc(F)cc3)N3C(=O)N(c4cccc(Br)c4)C(=O)[C@@]3(Cc3ccccc3)[C@H]2C(=O)N1C1CCCCC1
N#C[C@@H]1[C@H](c2ccccc2-c2cccc(F)c2)[C@@H](CO)N1C(=O)C1CC1
O=C(NCCC1=CCCCC1)c1ccc(Cl)c(S(=O)(=O)N2CCCCC2)c1
CC(NC(=O)Nc1ccc(F)cc1)c1ccc2c(c1)OCO2 (centres undefined)
Cc1ccccc1S(=O)(=O)N(C)C[C@@H]1OCc2cnnn2CCCC(=O)N([C@@H](C)CO)C[C@H]1C
O=c1[nH][nH]c(=O)c2nc(Nc3ccccc3)ncc12
COc1ccc(C(=O)N(C)C2(C)CCS(=O)(=O)C2)cc1OC (centres undefined)
COC(=O)c1c(NC(=O)CN(C)CC(=O)Nc2ccc(C)cc2)sc2c1CCC(C)C2 (centres undefined)
O=C(C[C@@H]1C[C@H]2c3cc(NC(=O)NC4CCCC4)ccc3O[C@H]2[C@H](CO)O1)NCCc1ccccc1
NC(=O)NC(Cc1ccccc1)C(=O)NCCCSc1ccccc1 (centres undefined)
CC(C)CC1C(=O)N(Cc2cn(CC3CCCCC3)nn2)CCS(=O)(=O)N1Cc1ccc(-c2ccc(Cl)cc2)cc1 (centres undefined)
Cn1cc(SCC(=O)NC2CCCC2)c2ccccc21
CCCCN1C[C@H](CSC)[C@@H](CC(=O)Nc2ccc(Br)cc2)C1=O
COc1cc(OC)c2ccc(=O)oc2c1C(CC(=O)N1CCN(c2ccccc2)CC1)c1ccc2c(c1)OCO2 (centres undefined)
C[C@@H]1CCCCO[C@@H](CN(C)S(=O)(=O)c2ccccc2)[C@@H](C)CN([C@@H](C)CO)C(=O)c2cc(NC(=O)CCCN(C)C)ccc2O1
C[C@H]1CCCCO[C@H](CN(C)Cc2ccc(C(F)(F)F)cc2)[C@@H](C)CN([C@@H](C)CO)C(=O)c2cc(NC(=O)Nc3ccc4c(c3)OCO4)ccc2O1
COc1ccc(C)c2sc(N(CCN(C)C)C(=O)c3ccc4ccccc4c3)nc12
O=C(C[C@H]1C[C@H]2c3cc(NC(=O)Cc4ccncc4)ccc3O[C@H]2[C@H](CO)O1)NCc1ccccn1
Cc1nonc1NC(=O)CSc1nnc(N)s1
CC(C)CC#Cc1ccc([C@@H]2[C@H](CO)N3C(=O)CN(C(=O)c4ccccn4)C[C@@H]23)cc1
CCCN1CCCCC(NC(=O)c2c(F)cccc2F)C1=O (centres undefined)
CCCn1cnc2c(oc3ccccc32)c1=O
Cc1cccc(S(=O)(=O)N2CC[C@@H]3[C@H](CO)Nc4ccc(C#Cc5ccc(F)cc5)cc4[C@@H]32)c1

Activity change, negative = inhibition, inactive:
CN(C)c1ccc(/C=C(\C#N)C(=O)OCC(=O)N(C)C2CCS(=O)(=O)C2)cc1 (centres undefined) 128% [at 2.6 µM]
